In ChEMBL document CHEMBL2218924, “A broad activity screen in support of a chemogenomic map for kinase signalling research and drug discovery” (Biochem J, 2013):

Legend:
[1] = molecular target: Tyrosine-protein kinase Fer (Homo sapiens) (UniProt P16591); conditions: at 10 µM
[2] = molecular target: Tyrosine-protein kinase Fes/Fps (Homo sapiens) (UniProt P07332); conditions: at 1 µM
[3] = molecular target: Tyrosine-protein kinase Fes/Fps (Homo sapiens) (UniProt P07332); conditions: at 10 µM
[4] = molecular target: Tyrosine-protein kinase Fgr (Homo sapiens) (UniProt P09769); conditions: at 1 µM
[5] = molecular target: Tyrosine-protein kinase Fgr (Homo sapiens) (UniProt P09769); conditions: at 10 µM
[6] = molecular target: Vascular endothelial growth factor receptor 1 (Homo sapiens) (UniProt P17948); conditions: at 1 µM
[7] = molecular target: Vascular endothelial growth factor receptor 1 (Homo sapiens) (UniProt P17948); conditions: at 10 µM
[8] = molecular target: Receptor-type tyrosine-protein kinase FLT3 (Homo sapiens) (UniProt P36888); conditions: at 1 µM
[9] = molecular target: Receptor-type tyrosine-protein kinase FLT3 (Homo sapiens) (UniProt P36888); conditions: at 10 µM
[10] = molecular target: Vascular endothelial growth factor receptor 3 (Homo sapiens) (UniProt P35916); conditions: at 1 µM
[11] = molecular target: Vascular endothelial growth factor receptor 3 (Homo sapiens) (UniProt P35916); conditions: at 10 µM
[12] = molecular target: Macrophage colony-stimulating factor 1 receptor (Homo sapiens) (UniProt P07333); conditions: at 1 µM
[13] = molecular target: Macrophage colony-stimulating factor 1 receptor (Homo sapiens) (UniProt P07333); conditions: at 10 µM
[14] = molecular target: Tyrosine-protein kinase Fyn (Homo sapiens) (UniProt P06241); conditions: at 1 µM
[15] = molecular target: Tyrosine-protein kinase Fyn (Homo sapiens) (UniProt P06241); conditions: at 10 µM
[16] = molecular target: T1, Mitogen-activated protein kinase kinase kinase kinase 2 (Homo sapiens) (UniProt Q12851); conditions: at 1 µM
T1 sequence (whole entry): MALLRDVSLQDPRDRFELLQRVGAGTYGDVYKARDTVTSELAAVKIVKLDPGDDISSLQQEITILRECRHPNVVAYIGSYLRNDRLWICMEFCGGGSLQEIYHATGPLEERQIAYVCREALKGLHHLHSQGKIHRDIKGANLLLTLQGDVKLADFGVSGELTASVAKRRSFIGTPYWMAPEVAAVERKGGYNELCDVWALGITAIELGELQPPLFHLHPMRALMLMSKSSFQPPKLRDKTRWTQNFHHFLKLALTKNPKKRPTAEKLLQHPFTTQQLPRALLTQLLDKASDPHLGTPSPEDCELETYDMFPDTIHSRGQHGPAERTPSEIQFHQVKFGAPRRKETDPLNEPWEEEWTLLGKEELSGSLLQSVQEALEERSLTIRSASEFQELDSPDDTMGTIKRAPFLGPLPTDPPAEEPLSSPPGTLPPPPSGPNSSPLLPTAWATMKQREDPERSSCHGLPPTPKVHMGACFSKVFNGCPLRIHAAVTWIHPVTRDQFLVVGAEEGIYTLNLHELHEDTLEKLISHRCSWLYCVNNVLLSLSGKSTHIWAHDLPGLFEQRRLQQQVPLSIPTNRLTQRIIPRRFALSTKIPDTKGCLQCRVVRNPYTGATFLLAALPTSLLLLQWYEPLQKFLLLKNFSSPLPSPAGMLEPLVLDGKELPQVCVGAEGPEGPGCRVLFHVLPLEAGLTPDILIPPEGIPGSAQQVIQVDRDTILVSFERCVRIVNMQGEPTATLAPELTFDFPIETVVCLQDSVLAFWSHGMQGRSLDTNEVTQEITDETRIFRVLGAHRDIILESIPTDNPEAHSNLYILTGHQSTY

[17] = molecular target: T1, Mitogen-activated protein kinase kinase kinase kinase 2 (Homo sapiens); conditions: at 10 µM
[18] = molecular target: G protein-coupled receptor kinase 5 (Homo sapiens) (UniProt P34947); conditions: at 10 µM
[19] = molecular target: G protein-coupled receptor kinase 6 (Homo sapiens) (UniProt P43250); conditions: at 10 µM
[20] = molecular target: T2, Rhodopsin kinase GRK7 (Homo sapiens) (UniProt Q8WTQ7); conditions: at 1 µM
T2 sequence (whole entry): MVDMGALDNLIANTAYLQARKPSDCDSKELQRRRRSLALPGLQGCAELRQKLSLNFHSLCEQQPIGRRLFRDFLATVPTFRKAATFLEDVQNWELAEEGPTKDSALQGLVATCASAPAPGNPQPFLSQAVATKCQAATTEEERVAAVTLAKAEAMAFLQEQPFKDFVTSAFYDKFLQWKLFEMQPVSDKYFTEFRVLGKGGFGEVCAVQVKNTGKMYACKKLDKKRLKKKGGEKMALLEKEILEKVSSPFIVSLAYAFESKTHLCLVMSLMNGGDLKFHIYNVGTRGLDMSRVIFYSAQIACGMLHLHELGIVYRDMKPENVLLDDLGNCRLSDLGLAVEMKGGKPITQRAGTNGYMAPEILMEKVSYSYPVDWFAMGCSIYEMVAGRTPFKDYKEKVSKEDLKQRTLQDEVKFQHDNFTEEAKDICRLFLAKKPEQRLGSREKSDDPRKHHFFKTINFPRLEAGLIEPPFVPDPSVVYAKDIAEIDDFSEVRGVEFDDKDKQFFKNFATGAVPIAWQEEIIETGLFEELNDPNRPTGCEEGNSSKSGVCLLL

Sequence of G protein-coupled receptor kinase 5 (Homo sapiens) (P34947 whole entry, looked up): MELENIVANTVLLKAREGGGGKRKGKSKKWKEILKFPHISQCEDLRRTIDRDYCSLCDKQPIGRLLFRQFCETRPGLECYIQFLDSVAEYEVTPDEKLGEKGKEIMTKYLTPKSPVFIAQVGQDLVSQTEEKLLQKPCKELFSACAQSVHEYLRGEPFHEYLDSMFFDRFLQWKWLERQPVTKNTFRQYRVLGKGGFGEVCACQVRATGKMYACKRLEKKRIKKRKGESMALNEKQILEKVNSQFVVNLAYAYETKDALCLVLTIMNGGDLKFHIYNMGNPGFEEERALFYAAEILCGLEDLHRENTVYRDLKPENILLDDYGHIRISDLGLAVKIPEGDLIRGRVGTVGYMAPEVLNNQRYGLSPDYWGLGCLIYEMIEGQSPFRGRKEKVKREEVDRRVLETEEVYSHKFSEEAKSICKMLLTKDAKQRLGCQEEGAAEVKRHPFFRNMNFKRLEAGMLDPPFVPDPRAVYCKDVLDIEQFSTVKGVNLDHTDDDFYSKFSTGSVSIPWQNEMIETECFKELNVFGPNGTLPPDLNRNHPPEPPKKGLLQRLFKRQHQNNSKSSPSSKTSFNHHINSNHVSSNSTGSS
Sequence of Receptor-type tyrosine-protein kinase FLT3 (Homo sapiens) (P36888 whole entry): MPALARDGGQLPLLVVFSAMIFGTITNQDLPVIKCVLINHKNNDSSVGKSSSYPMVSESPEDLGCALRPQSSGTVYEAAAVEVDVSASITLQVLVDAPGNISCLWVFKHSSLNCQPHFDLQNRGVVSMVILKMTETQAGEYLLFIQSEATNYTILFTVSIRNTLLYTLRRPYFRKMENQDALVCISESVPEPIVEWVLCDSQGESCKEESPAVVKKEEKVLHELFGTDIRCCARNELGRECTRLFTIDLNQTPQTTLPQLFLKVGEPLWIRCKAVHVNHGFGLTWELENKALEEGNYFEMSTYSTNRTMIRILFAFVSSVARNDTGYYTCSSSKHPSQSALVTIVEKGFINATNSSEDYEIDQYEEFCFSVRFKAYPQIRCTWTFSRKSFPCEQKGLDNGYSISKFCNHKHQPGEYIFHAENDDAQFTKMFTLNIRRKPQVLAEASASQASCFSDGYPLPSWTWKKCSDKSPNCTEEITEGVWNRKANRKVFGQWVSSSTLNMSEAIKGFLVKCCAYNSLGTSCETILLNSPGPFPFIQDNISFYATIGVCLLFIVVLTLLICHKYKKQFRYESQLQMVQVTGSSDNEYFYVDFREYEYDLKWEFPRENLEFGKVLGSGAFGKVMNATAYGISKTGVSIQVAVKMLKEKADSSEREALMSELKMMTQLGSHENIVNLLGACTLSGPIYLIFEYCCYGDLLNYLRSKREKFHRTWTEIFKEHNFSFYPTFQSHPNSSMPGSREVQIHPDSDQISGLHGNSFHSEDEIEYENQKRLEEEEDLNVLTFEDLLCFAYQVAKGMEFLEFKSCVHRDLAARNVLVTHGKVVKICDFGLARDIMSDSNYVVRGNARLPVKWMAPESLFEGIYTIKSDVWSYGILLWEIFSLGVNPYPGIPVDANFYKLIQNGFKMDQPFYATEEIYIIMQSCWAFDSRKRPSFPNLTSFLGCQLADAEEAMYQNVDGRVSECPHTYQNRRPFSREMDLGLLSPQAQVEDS
Sequence of Tyrosine-protein kinase Fer (Homo sapiens) (P16591 whole entry, looked up): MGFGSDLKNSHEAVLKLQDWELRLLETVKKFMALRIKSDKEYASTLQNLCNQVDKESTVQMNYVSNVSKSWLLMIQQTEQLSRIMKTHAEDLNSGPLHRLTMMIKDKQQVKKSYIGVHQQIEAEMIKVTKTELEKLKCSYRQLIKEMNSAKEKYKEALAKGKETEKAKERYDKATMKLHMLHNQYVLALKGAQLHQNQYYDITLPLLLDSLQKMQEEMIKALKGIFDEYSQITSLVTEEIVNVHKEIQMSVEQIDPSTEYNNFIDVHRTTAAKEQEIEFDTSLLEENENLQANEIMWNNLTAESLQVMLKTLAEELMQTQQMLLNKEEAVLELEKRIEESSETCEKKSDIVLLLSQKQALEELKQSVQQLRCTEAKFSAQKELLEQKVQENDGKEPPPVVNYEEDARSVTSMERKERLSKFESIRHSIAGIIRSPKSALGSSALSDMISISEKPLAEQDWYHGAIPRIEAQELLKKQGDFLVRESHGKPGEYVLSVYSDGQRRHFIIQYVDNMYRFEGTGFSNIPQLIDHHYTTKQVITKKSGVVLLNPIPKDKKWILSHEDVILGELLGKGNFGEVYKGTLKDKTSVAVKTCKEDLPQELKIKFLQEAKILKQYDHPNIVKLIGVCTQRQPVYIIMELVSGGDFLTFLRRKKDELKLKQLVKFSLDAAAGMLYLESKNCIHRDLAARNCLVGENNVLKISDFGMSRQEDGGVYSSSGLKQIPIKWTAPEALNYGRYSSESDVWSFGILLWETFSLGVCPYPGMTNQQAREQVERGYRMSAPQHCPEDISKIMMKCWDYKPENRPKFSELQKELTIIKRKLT
Sequence of Macrophage colony-stimulating factor 1 receptor (Homo sapiens) (P07333 whole entry): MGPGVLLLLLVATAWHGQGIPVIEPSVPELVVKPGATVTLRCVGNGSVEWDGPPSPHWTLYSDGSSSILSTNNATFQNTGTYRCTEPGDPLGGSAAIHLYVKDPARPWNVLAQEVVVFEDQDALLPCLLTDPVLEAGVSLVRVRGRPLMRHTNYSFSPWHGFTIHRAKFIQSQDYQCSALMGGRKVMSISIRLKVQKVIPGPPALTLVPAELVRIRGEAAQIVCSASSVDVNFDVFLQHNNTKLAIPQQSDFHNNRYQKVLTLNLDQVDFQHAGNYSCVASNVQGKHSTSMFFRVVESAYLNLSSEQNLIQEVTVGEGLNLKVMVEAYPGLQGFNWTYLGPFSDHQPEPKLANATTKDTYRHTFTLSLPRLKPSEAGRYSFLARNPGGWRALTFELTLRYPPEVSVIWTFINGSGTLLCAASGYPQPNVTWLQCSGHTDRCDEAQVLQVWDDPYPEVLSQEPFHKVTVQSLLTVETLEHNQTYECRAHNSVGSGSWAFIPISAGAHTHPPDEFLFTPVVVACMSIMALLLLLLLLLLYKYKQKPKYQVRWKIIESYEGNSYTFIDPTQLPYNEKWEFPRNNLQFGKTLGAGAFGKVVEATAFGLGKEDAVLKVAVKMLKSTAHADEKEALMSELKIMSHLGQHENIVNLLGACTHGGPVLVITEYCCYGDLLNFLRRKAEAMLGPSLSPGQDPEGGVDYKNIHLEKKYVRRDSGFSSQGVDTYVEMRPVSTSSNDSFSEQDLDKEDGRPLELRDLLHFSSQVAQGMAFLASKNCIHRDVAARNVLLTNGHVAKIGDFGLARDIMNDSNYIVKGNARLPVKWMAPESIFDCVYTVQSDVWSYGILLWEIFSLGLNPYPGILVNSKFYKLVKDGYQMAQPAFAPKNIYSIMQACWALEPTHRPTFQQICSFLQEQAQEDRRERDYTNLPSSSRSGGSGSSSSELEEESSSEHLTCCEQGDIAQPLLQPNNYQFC
Sequence of Tyrosine-protein kinase Fgr (Homo sapiens) (P09769 2-529 limits assumed): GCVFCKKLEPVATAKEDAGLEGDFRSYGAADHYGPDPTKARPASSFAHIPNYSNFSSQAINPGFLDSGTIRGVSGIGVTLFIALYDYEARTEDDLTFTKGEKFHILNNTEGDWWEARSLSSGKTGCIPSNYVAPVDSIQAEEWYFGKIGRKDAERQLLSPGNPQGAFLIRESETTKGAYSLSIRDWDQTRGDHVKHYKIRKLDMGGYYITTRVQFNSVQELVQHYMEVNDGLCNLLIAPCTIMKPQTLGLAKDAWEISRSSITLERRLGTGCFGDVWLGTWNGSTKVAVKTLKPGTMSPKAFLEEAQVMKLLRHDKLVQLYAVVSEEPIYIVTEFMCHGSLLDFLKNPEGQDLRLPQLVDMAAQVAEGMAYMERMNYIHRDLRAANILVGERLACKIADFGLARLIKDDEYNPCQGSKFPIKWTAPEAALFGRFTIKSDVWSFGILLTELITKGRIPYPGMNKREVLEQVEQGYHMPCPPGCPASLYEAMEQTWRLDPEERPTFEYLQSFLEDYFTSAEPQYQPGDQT
Sequence of Tyrosine-protein kinase Fyn (Homo sapiens) (P06241 2-537 limits assumed): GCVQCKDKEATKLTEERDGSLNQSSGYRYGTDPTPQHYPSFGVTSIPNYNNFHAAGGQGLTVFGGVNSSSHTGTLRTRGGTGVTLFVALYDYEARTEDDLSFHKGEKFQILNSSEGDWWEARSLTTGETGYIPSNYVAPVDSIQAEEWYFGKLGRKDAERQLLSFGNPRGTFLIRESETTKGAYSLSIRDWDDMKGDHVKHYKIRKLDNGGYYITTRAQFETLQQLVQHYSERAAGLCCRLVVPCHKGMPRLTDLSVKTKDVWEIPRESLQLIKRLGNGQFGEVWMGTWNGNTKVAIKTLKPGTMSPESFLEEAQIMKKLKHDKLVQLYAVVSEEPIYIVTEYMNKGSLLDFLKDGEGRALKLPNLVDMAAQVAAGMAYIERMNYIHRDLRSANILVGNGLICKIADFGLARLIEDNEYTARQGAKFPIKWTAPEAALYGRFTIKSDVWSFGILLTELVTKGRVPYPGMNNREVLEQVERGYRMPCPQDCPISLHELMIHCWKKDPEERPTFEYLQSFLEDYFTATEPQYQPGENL
Sequence of G protein-coupled receptor kinase 6 (Homo sapiens) (P43250 whole entry, looked up): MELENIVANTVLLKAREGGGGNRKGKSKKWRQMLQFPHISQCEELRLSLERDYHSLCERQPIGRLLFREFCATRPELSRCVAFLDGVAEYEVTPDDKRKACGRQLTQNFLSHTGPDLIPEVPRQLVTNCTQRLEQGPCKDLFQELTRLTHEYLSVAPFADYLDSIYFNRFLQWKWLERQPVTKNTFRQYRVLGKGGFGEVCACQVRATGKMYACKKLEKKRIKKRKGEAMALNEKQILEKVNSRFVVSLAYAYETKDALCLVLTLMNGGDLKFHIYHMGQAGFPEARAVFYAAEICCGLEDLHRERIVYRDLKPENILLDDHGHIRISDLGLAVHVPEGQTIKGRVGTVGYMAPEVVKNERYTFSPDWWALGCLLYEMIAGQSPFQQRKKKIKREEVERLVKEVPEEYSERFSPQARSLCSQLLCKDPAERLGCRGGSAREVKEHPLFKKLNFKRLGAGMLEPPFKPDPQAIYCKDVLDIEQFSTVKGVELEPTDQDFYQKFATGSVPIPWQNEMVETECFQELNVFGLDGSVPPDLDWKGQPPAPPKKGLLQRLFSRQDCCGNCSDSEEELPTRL

SMILES | residual activity [1] | residual activity [2] | residual activity [3] | residual activity [4] | residual activity [5] | residual activity [6] | residual activity [7] | residual activity [8] | residual activity [9] | residual activity [10] | residual activity [11] | residual activity [12] | residual activity [13] | residual activity [14] | residual activity [15] | residual activity [16] | residual activity [17] | residual activity [18] | residual activity [19] | residual activity [20]
O=C1NC(=O)c2c1c1c3ccccc3[nH]c1c1[nH]c3cc(Br)ccc3c21 | 86% | 100% | 96% | 100% | 91% | 30% | 17% | 41% | 27% | 4% | 3% | 78% | 68% | 85% | 62% | 88% | 74% | 89% | 89% | 96%
CO[C@H]1C[C@@H]2CC[C@@H](C)[C@@](O)(O2)C(=O)C(=O)N2CCCC[C@H]2C(=O)O[C@H]([C@H](C)C[C@@H]2CC[C@@H](O)[C@H](OC)C2)CC(=O)[C@H](C)/C=C(\C)[C@@H](O)[C@@H](OC)C(=O)[C@H](C)C[C@H](C)/C=C/C=C/C=C/1C | 95% | 106% | 84% | 98% | 99% | 88% | 96% | 100% | 96% | 99% | 106% | 85% | 65% | 88% | 95% | 85% | 79% | 99% | 83% | 94%
N#C/C(=C(\N)Sc1ccc(N)cc1)c1ccccc1C(F)(F)F | 79% | 93% | 100% | 88% | 73% | 83% | 38% | 62% | 59% | 65% | 64% | 86% | 68% | 71% | 13% | 69% | 72% | 95% | 93% | 97%
O=C(Nc1cccc(Nc2nccc(Nc3cccc(C(F)(F)F)c3)n2)c1)C1CC1 | 59% | 84% | 68% | 59% | 67% | 59% | 6% | 45% | 3% | 55% | 6% | 14% | 2% | 47% | 7% | 97% | 32% | 102% | 94% | 104%
CC(C)n1cnc2/c(=N/c3cccc(Cl)c3)nc(NCCO)[nH]c21 | 47% | 58% | 12% | 48% | 12% | 68% | 30% | 20% | 1% | 42% | 5% | 83% | 39% | 21% | 3% | 35% | 19% | 61% | 53% | 76%
CNc1cc2c(Nc3cccc(Br)c3)ncnc2cn1 | 90% | 116% | 92% | 73% | 60% | 87% | 58% | 119% | 107% | 87% | 38% | 88% | 59% | 57% | 16% | 81% | 34% | 100% | 90% | 93%
Cc1nc(-c2ccccc2)c(-c2ccncc2)o1 | 105% | 108% | 120% | 95% | 92% | 89% | 60% | 69% | 28% | -1% | 0% | 90% | 86% | 90% | 69% | 91% | 77% | 107% | 97% | 105%
CN(C)c1ccc(/C=C2\C(=O)Nc3ccccc32)cc1 | 82% | 113% | 79% | 90% | 44% | 14% | 2% | 4% | 1% | 3% | 1% | 8% | 2% | 83% | 56% | 83% | 25% | 86% | 90% | 96%
Cc1cncc2cccc(S(=O)(=O)N3CCCN(C(=O)CN)C[C@H]3C)c12 | – | – | – | 99% | 53% | 82% | 63% | 100% | 86% | 78% | 51% | 73% | 78% | 93% | 78% | 82% | 46% | 68% | 51% | 79%
N#CC(C#N)=C(N)/C(C#N)=C/c1ccc(O)cc1 | – | – | 91% | – | 96% | 96% | 90% | 100% | 86% | 94% | 95% | 79% | 86% | – | 91% | 84% | 61% | – | 95% | 98%
O=C1Nc2ccc(Br)cc2/C1=C\c1cc2c([nH]1)CCCC2 | – | 107% | 78% | – | 72% | 17% | 20% | 3% | 1% | 1% | 1% | 11% | 3% | – | – | 24% | 42% | 100% | – | –
O=c1cc(-c2cccc3c2Sc2ccccc2S3)oc(N2CCOCC2)c1 | 83% | 94% | 96% | 99% | 93% | 95% | 85% | 85% | 83% | 97% | 69% | 101% | 74% | 91% | 94% | 101% | 101% | 99% | 101% | 96%
Cn1cnc2cc3c(Nc4cccc(Br)c4)ncnc3cc21 | 93% | 132% | 83% | 63% | 35% | 43% | 18% | 113% | 58% | 40% | 8% | 94% | 37% | 67% | 34% | 86% | 70% | 93% | 96% | 100%
CO[C@H]1[C@@H](OC)C[C@H](C)[C@@H](OC)C2=CC(=O)C=C(NC(=O)/C(C)=C/C=C/[C@H](OC)[C@@H](OC(N)=O)/C(C)=C/[C@@H]1C)C2=O | 99% | 111% | – | 99% | 100% | 86% | 95% | 85% | 76% | 92% | 89% | 131% | 112% | 88% | 96% | 92% | 81% | 102% | 89% | 100%
